The nature of experiment [1]: NCI Yeast Anticancer Drug Screen. Data for the rad50 strain (AID 155).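 Note: 0% = growth of vehicle-only cultures of the same strain.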 Conditions: S. cerevisiae rad50 strain growth inhibition; at 50.0 µM; stronger effect = higher value. In short, it runs like this: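 Readout: growth inhibition relative to vehicle-treated cultures. Compound exposure was carried out in a genetically defined yeast strain deficient in DNA damage repair.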
Experiment [2] can be described thus: NCI Yeast Anticancer Drug Screen. Data for the mec2-1 strain (AID 157). As to conditions: S. cerevisiae mec2-1 strain, at 50.0 µM, stronger effect = higher value. A digest of the protocol: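 Compounds were applied to mec2-1 yeast cells. Their growth was then compared with that of vehicle-treated cultures to give growth inhibition.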
Experiment [3] can be described thus: NCI Yeast Anticancer Drug Screen. Data for the mlh1 rad18 strain (AID 175). Conditions: S. cerevisiae mlh1 rad18 strain growth inhibition; at 50.0 µM; stronger effect = higher value. A digest of the protocol:
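A repair-deficient yeast strain is exposed to test compound, and growth is scored relative to vehicle-treated controls.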

Experiment [4] in a line: NCI Yeast Anticancer Drug Screen. Data for the sgs1 mgt1 strain (AID 161).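 Note: 0% = growth of cultures given vehicle only.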 Conditions: S. cerevisiae sgs1 mgt1 strain, at 50.0 µM, stronger effect = higher value. In short, it runs like this: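 Percent growth inhibition was derived by comparing compound-exposed mutant yeast with vehicle-exposed cultures. The strain carries alterations in DNA damage repair.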
Experiment [5] is described as follows: NCI Yeast Anticancer Drug Screen. Data for the cln2 rad14 strain (AID 165).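 Note: 0% = growth equal to vehicle treated cultures.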 As to conditions: S. cerevisiae cln2 rad14 strain, at 50.0 µM, stronger effect = higher value. A digest of the protocol: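 Strain: cln2 rad14 yeast, altered in cell cycle control and DNA damage repair. Read-out: growth inhibition vs vehicle.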
The nature of experiment [6]: NCI Yeast Anticancer Drug Screen. Data for the bub3 strain (AID 167). Conditions: S. cerevisiae bub3 mutant strain, at 50.0 µM, stronger effect = higher value. A digest of the protocol:
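Readout: yeast growth inhibition, expressed relative to vehicle-only wells. The test organism is a mutant strain from a panel with lesions in DNA repair or checkpoint genes.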

About 79,000 compounds went through this panel and 15% of them were active in at least one assay; those are over-represented in the sample as a whole. Values without a mark were called inactive. Activity calls are given as the source filed them. Cut-off read from the data, not from the text of the source: active = growth inhibition above about 70%; inactive = the rest.

The results in this text go back to PubChem BioAssay (NCI).

For `O=S(=O)(O)c1cccc2cccc(Cl)c12`, the values for the growth inhibition in experiment [1], in experiment [2] and in experiment [3] were 9.7%, -7.4% and 10.9%, respectively.
In the case of `O=c1oc(-c2ccccc2)nc2cc(Cl)ccc12`, the values for the growth inhibition in experiment [2] and in experiment [3] were 0.25% and 1.35%, respectively.
Regarding `CCOc1cc2c(cc1O)C=C[C@@H]1[C@@H]2CC[C@]2(C)[C@@H](O)CC[C@@H]12`, the growth inhibition is 2.15% in experiment [2]; 53.8% in experiment [4]; 26.7% in experiment [5]; 18.7% in experiment [6]; 25.7% in experiment [3].
Take `COc1ccc(N=C(C)C(C)=Nc2ccc(OC)cc2)cc1`: the growth inhibition in experiment [2] is 3%; in experiment [4] it was -15.1%; in experiment [5], 14.1%; in experiment [6] it was 11.6%; in experiment [3] it was -17.7%.
As to `O=C1CCC2CN3CCc4c([nH]c5ccccc45)C3CC2C1` (stereo not given), the growth inhibition is 26.2% in experiment [1] and 32.7% in experiment [3].
On to `COc1cc(C)c2c(c1C=O)Oc1c(c(C)c(O)c3c1C(O)OC3=O)OC2=O` (stereo not given), for which the growth inhibition in experiment [2] was -7.65%; in experiment [5], 25.6%; in experiment [3], -60.3%.
`O=C(NC(CO)C(O)c1ccc([N+](=O)[O-])cc1)C(Cl)Cl` (stereo not given): the growth inhibition in experiment [2] is -35.6%; in experiment [3], -19.5%.
The like results for `Nc1ccc(Nc2nc3ccccc3s2)c(O)c1` were, in that order, 2.15% and 24.6%.
In the case of `CC(=O)[CH-]C(=O)c1ccccc1.CC(=O)[CH-]C(=O)c1ccccc1.O=S(=O)([O-])c1cc([O-])c2c([O-])cc(S(=O)(=O)[O-])cc2c1.[Na+].[Zr+4]`, the growth inhibition in experiment [2] was -7.6%; in experiment [4], 25.6%; in experiment [6], 37.9%; in experiment [3], 10.8%.
On to `N#Cc1n[nH]n(-c2ccccc2)c1=O`, for which the growth inhibition in experiment [2] was -10.8%; in experiment [5], -11.7%; in experiment [6] it was -21%; in experiment [3], -13.7%.
As for `Cc1cccc(C)c1NC(=S)N(C)C`, the growth inhibition is -8.8% in experiment [1] and 4.65% in experiment [3].
As for `Nc1cc(S(=O)(=O)c2ccc(O)c(N)c2)ccc1O`, the growth inhibition in experiment [1] was 5.1%; in experiment [3] it was 9.05%.
The like results for `OCCN(CCO)C(CO)(CO)CO` were, in that order, 0.7% and 24.8%.
With `COC(=O)C(/C(=N/NC(N)=O)C(=O)Nc1ccc(C)cc1)c1nc2ccc([N+](=O)[O-])cc2[nH]c1=O` (stereo not given), the growth inhibition was 26.3% in experiment [2]; 0.45% in experiment [4]; -48.4% in experiment [5]; -11% in experiment [6]; 42.8% in experiment [3].
`COc1cc(/C=N\NC(=O)OC(C)(C)C)cc(OC)c1OC`: the values for the growth inhibition in experiment [1] and in experiment [3] were 6.25% and 10.5%, respectively.
For the compound `C[N+](C)(C)CN1C(=O)c2ccccc2C1=O`, the growth inhibition in experiment [1] was -11.9%; in experiment [3], -4.8%.
For the compound `ClCCOC(OCCCl)OCCCl`, the growth inhibition in experiment [1] was -7.4%; in experiment [3], 4.85%.
Regarding `CC(C)=CC(O)C/C(C)=C/CC/C(C)=C/CCC1(C)C(CCCO)/C(=C(/C)C=O)CCC1(C)O` (stereo not given), the growth inhibition is 4.75% in experiment [2], 10.2% in experiment [4], 16.9% in experiment [5] and -52.9% in experiment [3].
Turning to `CC(=O)NS(=O)(=O)c1ccc2sc(C)nc2c1`, the growth inhibition is -32% in experiment [1] and -27.7% in experiment [3].
Regarding `CCCCCCCCCCCCC/C=C/[C@H]1[C@@H](C(=O)OC)N1S(=O)c1ccc(C)cc1` (stereo not given in full), the growth inhibition in experiment [2] was -27.6%; in experiment [4], 1.25%; in experiment [5] it was -13.1%; in experiment [3], -43.5%.
In the case of `c1ccc(-c2nc3ccc4ccccc4c3nc2-c2ccccc2)cc1`, the growth inhibition in experiment [1] is -8.85%; in experiment [3], 1.85%.
With `[O-]c1ccccc1/C=N/C(/N=C/c1ccccc1[O-])c1ccccc1O.[O-]c1ccccc1/C=N/C(/N=C/c1ccccc1[O-])c1ccccc1O.[Zr+4]`, the growth inhibition is 6.4% in experiment [2], -1.6% in experiment [4], 14.2% in experiment [6] and 2.4% in experiment [3].
On to `O=C1c2ccccc2C(=O)N1/N=C/c1cc(Cl)cc(Cl)c1O`, for which the growth inhibition in experiment [1] is 0.95%; in experiment [3], -4.95%.
Take `Cc1ccc(CNc2cc(C)ccn2)cc1`: the results for the growth inhibition in experiment [1] and in experiment [3] were 42.9% and 26.9%, respectively.
`O=[N+]([O-])c1ccc(-n2[nH]nnc2=S)cc1`: the growth inhibition in experiment [2] is -25%; in experiment [3], 16.1%.
For `O=C1OC(=O)C2C1OC1C(=O)OC(=O)C12` (stereo not given), the growth inhibition is -35.6% in experiment [1] and -28.1% in experiment [3].
Turning to `CC1CC(C(=O)OC2OC(COC3OC(CO)C(OC4OC(C)C(O)C(O)C4O)C(O)C3O)C(O)C(O)C2O)C2CCC3(C)C(=CCC4(C)C3CCC3C(C)(CO)C(O)C(O)CC34C)C2C1C` (stereo not given), the growth inhibition in experiment [2] is 68.1%; in experiment [4], 72.8% (active); in experiment [5], 26.8%; in experiment [3], 24.4%.
Take `Cc1ccc(/C=C2/N=C(N/N=C\c3ccccc3)NC2=O)cc1`: the growth inhibition was 14.9% in experiment [2]; -19.4% in experiment [4]; 1.75% in experiment [5]; -9.1% in experiment [6]; -41.1% in experiment [3].
For `COc1cc2oc3c(c(=O)c2c(O)c1/C=C/C(C)C)CCC(C)(C)Oc1cc(O)ccc1-3`, in that order: 11.1%, 49%, 47.3%, 39.5% and -26.4%.
In the case of `Cc1c(Cl)cccc1NCN1C(=O)c2ccccc2C1=O`, the growth inhibition in experiment [2] was -6.6%; in experiment [3] it was 31.5%.
In the case of `COc1ccc(/C=N/N2C(=O)c3ccccc3C2=O)cc1OC`, the growth inhibition was 21% in experiment [1] and 6.3% in experiment [3].
For the compound `CCCCCCCCCC(=O)CC(=O)c1c(O)cc(O)cc1O`, the growth inhibition in experiment [2] is 91.3% (active); in experiment [4] it was 12.2%; in experiment [5], 22.4%; in experiment [3] it was 91.7% (active).
